Values joined by “and” are separate entries in the source; they are usually repeats but may differ in a detail not shown here. Equal values may be shown once. Among all 1,000 compounds or so, about 250 (25%) were called active. About 31% were inconclusive and are not listed. Not all results are given here. Potency and affinity values are given separately. Values without a mark were called inactive. No rule for the calls is given here.
Assay: compound activity on host-cell Toxoplasma growth – dose response (AID 1259420);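 also: host cells were HeLa; final incubation lasted 72 hours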
Conditions: Toxoplasma gondii growth in host cells, no IFN-gamma

CC(=O)NC1=NN(C(C)=O)C(C)(c2ccccc2)S1 (centres undefined)
max activity (at 19.5 µM unless noted): 5.61% [at 0.16 µM]

COc1ccccc1C#Cc1ccc([C@H]2[C@H](CO)N3CCCCN(C(=O)C4CCC4)C[C@@H]23)cc1
max activity (at 10 µM): 11.5% | max activity (at 19.5 µM): -7.69%

CN(C)CCNC(=O)c1ccc2onc(-c3coc(C4CC4)n3)c2c1
max activity (at 19.5 µM unless noted): 24.6%

COc1ccccc1Cn1ncc2c1CCCC2NC(=O)c1cc(-c2cccs2)no1 (centres undefined)
max activity (at 19.5 µM unless noted): 11.7% [at 1.2 µM]

O=C(C1CCOCC1)N1CC(=O)N2[C@H](C1)[C@@H](c1ccc(/C=C/c3ccccc3)cc1)[C@@H]2CO
max activity (at 19.5 µM unless noted): 10.5% [at 0.6 µM]

O=C(C1CCC1)N1CC(=O)N2[C@H](CO)[C@H](c3ccc(Br)cc3)[C@H]2C1
max activity (at 19.5 µM unless noted): -11.4% [at 10 µM]

Cc1nc(Cn2cnc(-c3nc(C(=O)NCc4cc(F)cc(F)c4)c4ccccn34)c2)cs1
max activity (at 19.5 µM unless noted): 15.4%

COC(=O)c1sccc1S(=O)(=O)N[C@@H]1CC[C@@H](N)C1
max activity (at 19.5 µM unless noted): -5.2%

CN(c1ccccc1)c1ccc2ccc(C(=O)N3CCCC3)cn12
max activity (at 19.5 µM unless noted): -21% [at 0.16 µM]

O=C(c1ccc(F)cc1)N1c2ccccc2Sc2ccc(C(F)(F)F)cc21
max activity (at 19.5 µM unless noted): 12.1% [at 10 µM]

O=C(NC1CCCC1)N1CCCCN2[C@@H](CO)[C@@H](c3ccc(-c4cccnc4)cc3)[C@@H]2C1
max activity (at 19.5 µM unless noted): -13.7% [at 2.6 µM]

CCc1ccc(S(=O)(=O)N2CCC3(CCC(C(=O)N4CCCC4)O3)CC2)cc1 (centres undefined)
max activity (at 19.5 µM unless noted): -11.2% [at 1.2 µM]

CN1C(=O)c2cc(NC(=O)Cc3cccs3)ccc2OC[C@@H]2O[C@H](CC(=O)N[C@@H]3CCN(Cc4ccccc4)C3)CC[C@@H]21
max activity (at 19.5 µM unless noted): 32%

COc1cccc(C(=O)Nc2ccc3c(c2)C(=O)N(C)[C@@H]2CC[C@H](CC(=O)N[C@H](C)c4ccccc4)O[C@@H]2CO3)c1
max activity (at 19.5 µM unless noted): -19.3% [at 1.2 µM]

CN1C(=O)c2cc(NC(=O)Cc3cccs3)ccc2OC[C@@H]2O[C@H](CC(=O)N[C@H]3CCN(Cc4ccccc4)C3)CC[C@@H]21
max activity (at 19.5 µM unless noted): 35.3% and 9.67%

CN1C(=O)c2cc(NC(=O)Cc3cccs3)ccc2OC[C@@H]2O[C@H](CC(=O)NCC3CCCCC3)CC[C@@H]21
max activity (at 19.5 µM unless noted): 9.14% [at 0.6 µM]

Cc1ccccc1-c1ccc([C@H]2[C@H](CO)N3CCCCN(S(=O)(=O)Cc4ccccc4)C[C@@H]23)cc1
max activity (at 19.5 µM unless noted): 27%

O=C(NCC1CC1)C1CN(C(=O)c2ccoc2)CC12CCOCC2 (centres undefined)
max activity (at 19.5 µM unless noted): 10.2% [at 0.16 µM]

CS(=O)(=O)N1CC(=O)N2[C@H](C1)[C@@H](c1ccc(C#CCC3CCCC3)cc1)[C@@H]2CO
max activity (at 19.5 µM unless noted): 17.8% [at 0.3 µM]

Cc1ccccc1S(=O)(=O)N1CC[C@H]2[C@H](CO)Nc3ccc(-c4ccc(F)cc4)cc3[C@H]21
max activity (at 19.5 µM unless noted): -15.5% [at 5 µM]

CC(C)CNC(=O)C1Cn2ccnc2C2(CCN(c3ncccn3)CC2)O1 (centres undefined)
max activity (at 19.5 µM unless noted): -6.18%

Fc1cccc(CN2CCC3(CC2)CC(OCC2CC2)CO3)c1 (centres undefined)
max activity (at 19.5 µM unless noted): -29.4% [at 10 µM]

COc1cccc(-c2nn(CC3CC3)c3c2[C@@H]2CN(C(=O)c4ccccc4)C[C@@H]2C3)c1
max activity (at 19.5 µM unless noted): 29.4%

COCC(=O)N1CC(=O)N2[C@H](CO)[C@@H](c3ccc(-c4ccccc4F)cc3)[C@H]2C1
max activity (at 19.5 µM unless noted): 10.5% [at 0.3 µM]

O=C(Cc1cccnc1)N1CC(=O)N2[C@H](CO)[C@H](c3ccc(/C=C/c4ccccc4)cc3)[C@@H]2C1
max activity (at 19.5 µM unless noted): -6.67% [at 10 µM]

O=C(Cc1cccnc1)N1CC(=O)N2[C@H](CO)[C@@H](c3ccc(/C=C/c4ccccc4)cc3)[C@H]2C1
max activity (at 19.5 µM unless noted): 15.6%

O=C(Cc1cccnc1)N1CC(=O)N2[C@H](CO)[C@@H](c3ccc(/C=C/c4ccccc4)cc3)[C@@H]2C1
max activity (at 19.5 µM unless noted): 14.8%

Cc1ccccc1-c1ccc([C@@H]2[C@H](CO)N3C(=O)CN(C(=O)c4ccncc4)C[C@@H]23)cc1
max activity (at 19.5 µM unless noted): 13%

COC(=O)/C=c1\sc2nc(=O)c(C)nn2c1=O
max activity (at 19.5 µM unless noted): -11.2% [at 10 µM]

COc1ccccc1-c1ccc(C2[C@@H]3CN(S(=O)(=O)c4ccc(C)cc4)C[C@H]2N3)cc1 (some centres undefined)
max activity (at 19.5 µM unless noted): 22.8%

Cc1cccc(S(=O)(=O)N2CCc3nc(-c4cnn(C)c4)nc(NC4CC4)c3C2)c1
max activity (at 19.5 µM unless noted): -22.6% [at 1.2 µM]

COc1ccc(S(=O)(=O)N2CCC(c3nc4ccc(-c5ccncc5)cn4n3)CC2)cc1
max activity (at 19.5 µM unless noted): -32.4% [at 10 µM]

Cc1nc(N2CCCC2)nc2c1CCN(S(=O)(=O)c1ccccc1)CC2
max activity (at 19.5 µM unless noted): -5.81% [at 10 µM]

CC(C)(C)NC(=O)[C@@H]1CC2CCCCC2CN1C[C@@H](O)[C@H](Cc1ccccc1)NC(=O)[C@H](CC(N)=O)NC(=O)c1ccc2ccccc2n1 (some centres undefined)
max activity (at 19.5 µM unless noted): -8.44%

CC/C(=C(\c1ccccc1)c1ccc(OCCN(C)C)cc1)c1ccccc1
max activity (at 19.5 µM unless noted): 22.1%

CCCNC(=O)c1cc(-c2ccn(CC3CC3)n2)n2ccccc12
max activity (at 19.5 µM unless noted): -19.1% [at 10 µM]

Cc1ccc(-c2cc(O)c3c(c2)CN(C(=O)CCN2CCCO2)CCO3)s1
max activity (at 19.5 µM unless noted): 12.4% [at 10 µM]

O=C1CNC[C@@H]2[C@H](c3ccc(C#Cc4cccnc4)cc3)[C@H](CO)N12
max activity (at 19.5 µM unless noted): 16.3%

N#Cc1ccc(-c2ccc([C@@H]3[C@@H](CO)N4C(=O)CNC[C@H]34)cc2)cc1
max activity (at 19.5 µM unless noted): 33.8%

O=S1(=O)c2ccccc2C2(CCN(CC3CC3)C2)N1Cc1ccc(F)cc1 (centres undefined)
max activity (at 19.5 µM unless noted): 13.7%

CN(Cc1ccccn1)C(=O)C1=NOC2(CCN(S(=O)(=O)c3cccc(F)c3)C2)C1 (centres undefined)
max activity (at 19.5 µM unless noted): -20.7% [at 10 µM]

CC(C)n1c(C(=O)Nc2cccc(F)c2)nc2c1CCN(Cc1ccccc1)C2
max activity (at 19.5 µM unless noted): -15.6% [at 10 µM]

CCC(=O)N1CC(=O)N2[C@H](CO)[C@H](c3ccc(C#CCC(C)C)cc3)[C@H]2C1
max activity (at 19.5 µM unless noted): 13.7%
